ChEMBL document CHEMBL3988442, “University of Dundee, Small-Polar-MMV Screening Library” (2021)
For some assays here: Results with a measured potency or affinity are listed apart.

How the values were obtained:
Design in all cases: scale not given: direction of the effect not stated beside the values
[1] = biological target: Protein translocase subunit SecA (Escherichia coli (strain K12)) (UniProt P10408); assay: Assay to Identify E. coli SecA ATPase Inhibitors; format: functional; conditions: 30 µM
[2] = biological target: T1, Ubiquitin-activating enzyme e1, putative (Leishmania donovani (strain BPK282A1)) (UniProt E9BSI1); assay: Leishmania donovani Ubiquitin Activating Enzyme (LdE1); format: functional; conditions: 30 µM
T1 sequence (whole entry): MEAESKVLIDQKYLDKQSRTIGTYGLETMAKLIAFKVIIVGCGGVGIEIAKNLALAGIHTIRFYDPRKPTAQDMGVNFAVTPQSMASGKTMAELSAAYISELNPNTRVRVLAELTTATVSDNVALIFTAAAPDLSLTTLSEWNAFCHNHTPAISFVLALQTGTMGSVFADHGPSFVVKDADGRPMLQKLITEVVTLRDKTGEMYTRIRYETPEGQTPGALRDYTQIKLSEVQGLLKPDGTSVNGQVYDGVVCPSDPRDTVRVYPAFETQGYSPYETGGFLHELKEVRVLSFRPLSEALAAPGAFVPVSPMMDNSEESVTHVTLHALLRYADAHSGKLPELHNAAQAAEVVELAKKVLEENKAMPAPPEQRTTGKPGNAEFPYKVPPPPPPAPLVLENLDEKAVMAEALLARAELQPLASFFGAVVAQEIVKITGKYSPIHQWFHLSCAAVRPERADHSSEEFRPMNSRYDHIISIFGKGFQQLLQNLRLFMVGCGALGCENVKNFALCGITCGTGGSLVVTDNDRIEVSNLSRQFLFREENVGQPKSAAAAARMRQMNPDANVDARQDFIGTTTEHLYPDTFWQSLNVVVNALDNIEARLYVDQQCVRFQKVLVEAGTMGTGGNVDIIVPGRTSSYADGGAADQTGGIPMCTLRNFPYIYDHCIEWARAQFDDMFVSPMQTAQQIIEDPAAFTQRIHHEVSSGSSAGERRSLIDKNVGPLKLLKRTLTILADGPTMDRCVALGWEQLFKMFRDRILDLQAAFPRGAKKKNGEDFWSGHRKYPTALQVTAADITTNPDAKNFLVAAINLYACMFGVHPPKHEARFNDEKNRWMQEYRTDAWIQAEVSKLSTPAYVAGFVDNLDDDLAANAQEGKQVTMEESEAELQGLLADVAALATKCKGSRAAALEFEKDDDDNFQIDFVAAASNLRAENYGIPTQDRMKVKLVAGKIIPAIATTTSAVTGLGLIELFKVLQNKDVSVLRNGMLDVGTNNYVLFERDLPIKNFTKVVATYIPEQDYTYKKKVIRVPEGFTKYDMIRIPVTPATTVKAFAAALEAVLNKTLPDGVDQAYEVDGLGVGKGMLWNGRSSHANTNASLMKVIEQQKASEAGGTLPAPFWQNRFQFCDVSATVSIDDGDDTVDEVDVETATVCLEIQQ

[3] = biological target: AMP-activated protein kinase, AMPK (Homo sapiens) (UniProt P54646+O43741+P54619+Q9UGJ0+Q9Y478+Q13131+Q9UGI9); assay: AMP-dependent Kinase enzyme assay. An in vitro enzyme assay that detects ADP turnover that is directly proportional to AMPK activity. This uses naive AMPK that is activated during the assay with MK-8722; format: functional; conditions: 30 µM
[4] = biological target: Sialic acid-binding Ig-like lectin 9 (Homo sapiens) (UniProt Q9Y336); assay: Hs-Siglec9 ALPHAscreen SOP 20170721; conditions: 10 µM
[5] = test system: Trypanosoma cruzi; assay: Trypanosoma cruzi phosphomannomutase and mannose-1-phosphate guanylyltransferase assay; format: functional; conditions: 10 µM
[6] = biological target: T2, Arginase-2, mitochondrial (Homo sapiens) (UniProt P78540); assay: in vitro enzyme assay to detect the production of urea directly proportional to the activity of Arginase II; format: functional; conditions: 33.3 µM; further: in the data most compounds retested in dose-response had high values
T2 sequence (whole entry): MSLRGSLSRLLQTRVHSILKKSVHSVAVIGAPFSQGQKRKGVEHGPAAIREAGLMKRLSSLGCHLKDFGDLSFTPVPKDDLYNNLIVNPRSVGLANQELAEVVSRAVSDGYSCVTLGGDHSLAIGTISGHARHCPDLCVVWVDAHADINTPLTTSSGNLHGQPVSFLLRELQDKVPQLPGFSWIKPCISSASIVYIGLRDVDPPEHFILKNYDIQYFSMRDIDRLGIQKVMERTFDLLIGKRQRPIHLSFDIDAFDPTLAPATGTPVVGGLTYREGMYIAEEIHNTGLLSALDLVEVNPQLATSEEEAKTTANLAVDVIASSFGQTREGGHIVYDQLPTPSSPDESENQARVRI

[7] = biological target: T3, Proteasome subunit beta (Trypanosoma cruzi) (UniProt O96673); assay: Trypanosoma cruzi proteasome chymotrypsin-like activity (TcProtChymo) assay.; further: in the data most compounds retested in dose-response had high values; format: functional; conditions: 9.37 µM
T3 sequence (whole entry): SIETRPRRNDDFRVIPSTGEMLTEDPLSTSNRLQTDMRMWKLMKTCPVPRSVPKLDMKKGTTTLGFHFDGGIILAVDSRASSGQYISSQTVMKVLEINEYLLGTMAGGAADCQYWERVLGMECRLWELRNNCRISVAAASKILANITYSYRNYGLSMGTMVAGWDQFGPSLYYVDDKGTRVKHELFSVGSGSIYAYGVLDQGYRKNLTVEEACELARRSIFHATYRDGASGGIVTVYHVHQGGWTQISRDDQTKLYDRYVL

[8] = species on record: Homo sapiens; assay: To identify inhibition of the IFN signalling (Jak-Stat) pathway via expression of an eGFP reporter gene under the control of an IFN-stimulated response element (ISRE) containing MxA promoter.; format: functional; conditions: 30 µM
[9] = biological target: T4, Tyrosyl-tRNA synthetase, putative (Trypanosoma cruzi (strain CL Brener)) (UniProt Q4DSP6); assay: Trypanosoma cruzi tyrosyl tRNA synthetase (TcYRS) _High Tyrosine SOP; format: functional; conditions: 30 µM; further: in the data most compounds retested in dose-response had high values
T4 sequence (whole entry): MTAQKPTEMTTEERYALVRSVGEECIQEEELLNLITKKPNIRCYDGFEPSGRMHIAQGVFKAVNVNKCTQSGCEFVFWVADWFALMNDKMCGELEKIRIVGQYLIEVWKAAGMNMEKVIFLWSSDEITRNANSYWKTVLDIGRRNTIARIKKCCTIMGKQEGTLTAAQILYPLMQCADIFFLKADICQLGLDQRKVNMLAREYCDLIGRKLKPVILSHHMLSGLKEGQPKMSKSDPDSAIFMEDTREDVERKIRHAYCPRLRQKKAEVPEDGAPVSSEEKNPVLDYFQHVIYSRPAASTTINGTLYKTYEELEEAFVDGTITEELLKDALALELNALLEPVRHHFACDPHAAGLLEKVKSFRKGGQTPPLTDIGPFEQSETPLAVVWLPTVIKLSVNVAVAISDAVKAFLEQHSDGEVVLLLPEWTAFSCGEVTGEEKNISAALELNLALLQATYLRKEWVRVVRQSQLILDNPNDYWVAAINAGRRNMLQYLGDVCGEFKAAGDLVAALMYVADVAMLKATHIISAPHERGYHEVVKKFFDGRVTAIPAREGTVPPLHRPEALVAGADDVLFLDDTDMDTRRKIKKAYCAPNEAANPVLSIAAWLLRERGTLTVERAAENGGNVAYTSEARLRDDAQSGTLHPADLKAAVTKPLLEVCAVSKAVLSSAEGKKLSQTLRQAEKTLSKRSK

[10] = biological target: T4, Tyrosyl-tRNA synthetase, putative (Trypanosoma cruzi (strain CL Brener)); assay: Trypanosoma cruzi tyrosyl tRNA synthetase (TcYRS) SOP; format: functional; conditions: 30 µM
[11] = biological target: Chromo domain-containing protein 1 (Saccharomyces cerevisiae (strain ATCC 204508 / S288c) (Baker's yeast)) (UniProt P32657); assay: ScCHD-1 Enzyme Inhibition Assay; format: functional; conditions: 30 µM; further: in the data most compounds retested in dose-response had high values
Sequence of Chromo domain-containing protein 1 (Saccharomyces cerevisiae (strain ATCC 204508 / S288c) (Baker's yeast)) (P32657 whole entry, the tested form may be a part): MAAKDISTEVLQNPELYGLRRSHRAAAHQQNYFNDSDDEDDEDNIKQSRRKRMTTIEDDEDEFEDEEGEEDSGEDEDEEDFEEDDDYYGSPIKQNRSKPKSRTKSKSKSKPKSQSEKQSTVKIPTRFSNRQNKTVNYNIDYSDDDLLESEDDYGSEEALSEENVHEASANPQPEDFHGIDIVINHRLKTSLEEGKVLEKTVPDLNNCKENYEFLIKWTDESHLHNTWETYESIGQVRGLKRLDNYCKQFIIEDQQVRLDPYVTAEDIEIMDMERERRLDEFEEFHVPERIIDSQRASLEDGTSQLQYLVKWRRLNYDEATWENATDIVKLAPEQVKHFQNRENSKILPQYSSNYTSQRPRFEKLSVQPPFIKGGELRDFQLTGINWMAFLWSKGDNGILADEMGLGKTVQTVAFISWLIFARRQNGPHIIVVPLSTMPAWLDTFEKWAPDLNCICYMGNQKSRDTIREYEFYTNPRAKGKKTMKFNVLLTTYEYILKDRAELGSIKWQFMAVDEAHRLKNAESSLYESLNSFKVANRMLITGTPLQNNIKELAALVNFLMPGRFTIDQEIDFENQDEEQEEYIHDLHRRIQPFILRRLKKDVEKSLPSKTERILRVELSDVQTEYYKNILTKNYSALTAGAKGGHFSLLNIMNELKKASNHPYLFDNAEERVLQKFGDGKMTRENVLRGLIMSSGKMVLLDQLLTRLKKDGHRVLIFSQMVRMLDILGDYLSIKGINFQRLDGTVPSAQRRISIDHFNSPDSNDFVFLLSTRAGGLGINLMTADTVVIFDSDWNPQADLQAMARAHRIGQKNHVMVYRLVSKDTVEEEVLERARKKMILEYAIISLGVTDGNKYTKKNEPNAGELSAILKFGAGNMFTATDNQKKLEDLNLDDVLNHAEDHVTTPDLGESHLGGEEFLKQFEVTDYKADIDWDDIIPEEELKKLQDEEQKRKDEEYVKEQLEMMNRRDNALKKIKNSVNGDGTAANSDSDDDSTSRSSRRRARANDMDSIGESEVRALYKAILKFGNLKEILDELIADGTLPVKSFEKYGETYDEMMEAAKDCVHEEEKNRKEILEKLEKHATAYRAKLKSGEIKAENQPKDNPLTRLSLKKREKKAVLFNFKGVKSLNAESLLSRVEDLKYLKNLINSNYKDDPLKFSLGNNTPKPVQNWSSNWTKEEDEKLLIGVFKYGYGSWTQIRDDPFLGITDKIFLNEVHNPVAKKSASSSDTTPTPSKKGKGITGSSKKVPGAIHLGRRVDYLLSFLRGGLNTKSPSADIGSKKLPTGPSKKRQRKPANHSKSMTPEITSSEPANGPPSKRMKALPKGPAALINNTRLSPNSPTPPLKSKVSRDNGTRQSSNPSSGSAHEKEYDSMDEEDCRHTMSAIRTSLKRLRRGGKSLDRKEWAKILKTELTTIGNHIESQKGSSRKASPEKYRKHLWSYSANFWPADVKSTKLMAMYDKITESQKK

Sequence of Protein translocase subunit SecA (Escherichia coli (strain K12)) (P10408 whole entry): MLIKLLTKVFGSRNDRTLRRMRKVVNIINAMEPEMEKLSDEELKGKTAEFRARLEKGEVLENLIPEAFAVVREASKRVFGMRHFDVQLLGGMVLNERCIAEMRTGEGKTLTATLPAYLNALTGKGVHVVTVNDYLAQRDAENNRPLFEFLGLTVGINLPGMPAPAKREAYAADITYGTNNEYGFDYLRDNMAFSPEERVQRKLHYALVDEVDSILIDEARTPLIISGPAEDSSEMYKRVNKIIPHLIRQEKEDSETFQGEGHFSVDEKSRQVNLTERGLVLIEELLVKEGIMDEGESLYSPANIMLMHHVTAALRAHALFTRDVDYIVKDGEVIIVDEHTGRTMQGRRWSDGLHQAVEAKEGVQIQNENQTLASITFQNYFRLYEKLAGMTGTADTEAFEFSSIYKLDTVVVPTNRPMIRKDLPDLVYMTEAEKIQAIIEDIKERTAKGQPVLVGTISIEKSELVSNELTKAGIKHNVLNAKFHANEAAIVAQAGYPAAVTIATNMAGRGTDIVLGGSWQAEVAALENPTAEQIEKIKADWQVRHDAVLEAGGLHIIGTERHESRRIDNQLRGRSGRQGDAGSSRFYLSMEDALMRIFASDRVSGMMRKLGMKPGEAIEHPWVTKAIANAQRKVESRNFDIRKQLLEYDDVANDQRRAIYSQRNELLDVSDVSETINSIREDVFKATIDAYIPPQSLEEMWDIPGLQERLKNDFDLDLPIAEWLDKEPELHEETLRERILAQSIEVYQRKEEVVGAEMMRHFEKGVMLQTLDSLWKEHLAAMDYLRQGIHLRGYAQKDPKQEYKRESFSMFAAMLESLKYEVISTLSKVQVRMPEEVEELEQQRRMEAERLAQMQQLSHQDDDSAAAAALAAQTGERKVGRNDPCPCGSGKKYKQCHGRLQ
Sequence of Sialic acid-binding Ig-like lectin 9 (Homo sapiens) (Q9Y336 whole entry): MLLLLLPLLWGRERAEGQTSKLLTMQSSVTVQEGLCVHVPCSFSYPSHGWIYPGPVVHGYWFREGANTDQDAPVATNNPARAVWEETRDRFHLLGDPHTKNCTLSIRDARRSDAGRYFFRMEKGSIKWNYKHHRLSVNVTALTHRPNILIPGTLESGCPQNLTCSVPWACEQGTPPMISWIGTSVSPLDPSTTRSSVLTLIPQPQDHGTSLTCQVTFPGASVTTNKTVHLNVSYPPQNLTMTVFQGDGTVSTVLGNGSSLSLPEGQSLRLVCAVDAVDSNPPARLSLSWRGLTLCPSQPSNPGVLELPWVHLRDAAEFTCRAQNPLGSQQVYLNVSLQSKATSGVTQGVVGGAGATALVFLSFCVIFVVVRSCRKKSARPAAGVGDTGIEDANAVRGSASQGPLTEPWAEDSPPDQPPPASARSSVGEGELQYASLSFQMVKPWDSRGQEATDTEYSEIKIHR

Compound	Percent Effect [1] [%]	Percent Effect [2] [%]	Percent Effect [3] [%]	Percent Effect [4] [%]	Percent Effect [5] [%]	Percent Effect [6] [%]	Percent Effect [7] [%]	Percent Effect [8] [%]	Percent Effect [9] [%]	Percent Effect [10] [%]	Percent Effect [11] [%]
CC(NC(=O)NCCCc1n[nH]c(N)c1C#N)c1cccs1 (stereo unspecified)	-4.67	22.8	38.5	-12.2	6.52	-14.1	16.6	15.9	8.37	24.1	-7.24
CN(Cc1ccon1)C(=O)C1CC(=O)N(Cc2ccncc2)C1 (stereo unspecified)	-6.1	5.41	-1.61	13.8	-0.684	0.248	2.66	14.7	5.38	8.64	-4.6
COc1cc(NC(=O)Cn2ccc3sc(C)cc3c2=O)cc(OC)c1	0.749	0	8.38	5.78	-5.42	17.4	7.49	2.45	1.06	11.5	-0.379
CNC(=O)C1Cn2ccnc2C2(CCN(Cc3cccnc3)CC2)O1 (stereo unspecified)	-4.76	10.8	2.08	2.7	-0.684	-0.319	23.4	-1.62	9.73	25.6	-0.425
O=C(Cc1csc(-c2ccc(Cl)cc2)n1)NC(C(=O)O)c1ccccc1 (stereo unspecified)	-2.32	-1.33	10.5	1.1	-3.73	-9.68	14.6	0.509	1.06	-2.56	-10
O=C(O)C1CCCCN1C(=O)c1cccc(C(F)(F)F)c1 (stereo unspecified)	-6.15	13.2	-2.92	7.67	1.4	-2.88	2.62	-1.55	4.43	16.1	3.59
CCN1CC(C(=O)NC(C)(C)CC(C)(C)C)CC1=O (stereo unspecified)	-3.13	10.8	-0.778	22.8	4.4	21.1	5.06	-0.424	5.38	8.64	-10.2
COc1ncccc1NC(=O)C1CCN(S(C)(=O)=O)CC1	-2.31	15.6	-6.01	4.87	0.749	-0.356	6.42	15.1	6.8	21.9	-9.19
CC(C)CN1CCCn2nc(CNC(=O)CCN)cc2C1	-6.28	5.33	4.29	6.76	1.85	3.65	13.4	7.88	6.01	16.1	-5.7
Cc1cc(C(N)=O)ccc1NC(=O)c1nc(N2CCCC2)ncc1Cl	0.24	0	-4.73	-1.27	-8.4	6.67	11.1	1.42	5.94	3.66	2.96
c1cnn(CCN2CCOC(Cn3cncn3)C2)c1 (stereo unspecified)	-1.82	17.7	-6.27	-8.37	-0.283	3.8	14.3	-0.00724	10.3	24.1	-9.31
Cc1[nH]ncc1C(=O)N1CCCC(n2cncn2)C1 (stereo unspecified)	-6.67	1.27	7.75	26.4	-0.308	3.23	4.63	9.83	1.04	0	-6.77
Cc1cccc(NC2CCN(C(=O)Nc3cc(C)on3)CC2)n1	-3.9	12.7	-3.67	8.79	5.57	0.76	1.39	-22.6	4.43	16.5	-8.82
O=C1c2cnc(N3CCOCC3)nc2CN1c1ccc2c(c1)OCO2	-4.88	7.79	1.53	6.09	2.26	-5.52	14.5	-11.1	9.68	21	0.201
Cc1noc(C)c1-c1cnc(CC2CCN(C(=O)c3cc[nH]n3)C2)cn1 (stereo unspecified)	-0.461	9.46	11.7	-4.31	-2.37	-2.09	7.02	3.9	8.6	14.3	-9.57
CN(Cc1cc(-c2ccccc2)no1)C1CCCN(c2cccnn2)C1 (stereo unspecified)	-6.51	-20.8	0.498	15.7	-3.93	-3.2	2.37	7.74	15.5	14.6	18.5
